Measured values as given in PubChem BioAssay (Tox21).
Several values for one entry are separate records, joined by “and”; a condition that tells them apart may be missing. Equal values may be shown once. Inconclusive results are not listed. Unmarked numbers belong to inactive results. Activity calls are given as the source filed them. The call rests on the fitted dose curve; in most records, active means well fitted activation curve with a large enough effect in the repeat runs; inconclusive means weak or mixed curves; inactive means flat fitted curve, though single readings scatter.

test: A CellTox Green Cytotoxicity Assay to monitor cytotoxicity in HEK293 cells - 16 hour (AID 1224888); conditions: CellTox Green fluorescence; series mostly up to 76.8 µM; activity change: at the top concentration; further: nearly all actives have a fitted effect of over 35% in size
Description: National Center for Advancing Translational Sciences [NCATS]
NIH Chemical Genomics Center [NCGC]
U.S. Environmental Protection Agency [EPA]
National Institutes of Environmental Health Sciences [NIEHS]
National Toxicology Program [NTP]
Cell-based models are critical for drug discovery. Determining the natural cytotoxic effects resulting from test compounds is an essential research activity. A CellTox Green Cytotoxicity Assay to monitor cytotoxicity in real time of continues cell culture during 40 hours of the compound treatment was used to screen Tox21 10K library compounds in Hek293 cells. CellTox Green Cytotoxicity Assay is a nonlytic, homogeneous, biofluorescent method to measure cytotoxicity in cell culture after experimental manipulation. The assay system uses a proprietary asymmetric cyanine dye that is excluded from viable cells but preferentially stains the dead cell's DNA. […] Viable cells produce no appreciable increases in fluorescence. Therefore, the fluorescence signal produced by the binding interaction with dead cell DNA is proportional to cytotoxicity.
The mixture of Hek293 cell suspension and reagents were dispensed at 600cells/6 ul/well in 1536-well tissue culture treated black solid bottom plates using a Multidrop dispenser. After the assay plates were incubated at a 37 C/5% CO2 incubator for 5 hours, 23 nL of compounds dissolved in DMSO, positive and negative controls was transferred to the assay plate by a pintool work station. The plates were incubated at 37 C for 40 hours. The fluorescence intensity were measured at 0h, 8h, 16h, 24h, 32h and 40h time points using ViewLux plate reader during compound treatment.
On the % scale 0 is the no-effect control and ±100 the full control effect; potency means the concentration at half of the fitted maximal effect.

Row | Compound | activity change | Potency
1 | Clc1ccc(CO/N=C(\Cn2ccnc2)c2ccc(Cl)cc2Cl)c(Cl)c1 | 4.48% [at 35.3 µM, hits give high values] | 
2 | CN(C)C(=S)S |  | inactive
3 | N#C/C=C/c1ccccc1 | 2.14% | 
4 | Nc1ccc([N+](=O)[O-])cc1Cl | -0.0608% | 
5 | CN(C)C(=S)[S-].CN(C)C(=S)[S-].[Cu+2] |  | 2.38 µM (active)
6 | ClC1=C(Cl)[C@]2(Cl)[C@H]3[C@H]([C@H]4C=C[C@H]3C4)[C@@]1(Cl)C2(Cl)Cl | -2.28% | 
7 | CCC(C)c1cc([N+](=O)[O-])cc([N+](=O)[O-])c1OC(=O)C=C(C)C (stereo not given) | -16.9% | 
8 | N#CCCO | -9.45% | 
9 | CCCCCCCCCCCCBr | 8.1% | 
10 | Cc1cc(SCc2sc(-c3ccc(C(F)(F)F)c(F)c3)nc2C)ccc1OCC(=O)O | 12.8% | 
11 | CCOC(=O)OC1=C(c2cc(C)ccc2C)C(=O)NC12CCC(OC)CC2 (stereo not given) | -3.27% | 
12 | CC(C)OS(C)(=O)=O | 1.6% | 
13 | Cc1cc(Cl)ccc1O[C@H](C)C(=O)O | -12.6% | 
14 | FC(F)(F)c1cccc(C2=CCN(CCc3ccc4ccccc4c3)CC2)c1 | -2.18% [at 35.3 µM, hits give high values] | 
15 | CN(C)CCc1c[nH]c2cccc(O)c12 | 0.588% | 
16 | O=C(CCl)Nc1ccccc1 | -1.27% | 
17 | CC(C)(C)c1cc([N+](=O)[O-])cc(C(C)(C)C)c1O | 3.2% | 
18 | COC12CC[C@@]3(C[C@@H]1C(C)(O)C(C)(C)C)[C@H]1Cc4ccc(O)c5c4[C@@]3(CCN1CC1CC1)[C@H]2O5 (stereo not given in full) |  | 21.7 µM (active)
19 | c1cc[c]([Sb]([c]2ccccc2)[c]2ccccc2)cc1 | 12.2% | 
20 | Oc1ccc(C(c2ccc(O)cc2)(C(F)(F)F)C(F)(F)F)cc1 | 5.33% | 

Row | Compound | activity change | Potency
21 | O=C/C(Cl)=C(/Cl)C(=O)O |  | inactive
22 | CCCCCCCCCCCCCCC(Br)C(=O)O (stereo not given) | 0.0124% | 
23 | ClC1=C(Cl)[C@]2(Cl)[C@@H]3[C@@H]4C[C@@H]([C@H]5O[C@@H]45)[C@@H]3[C@@]1(Cl)C2(Cl)Cl |  | 49 µM (active)
24 | CCCCCCCCCCBr | -7.93% | 
25 | CC(C)CC(C)Nc1ccc(Nc2ccccc2)cc1 (stereo not given) | 3.23% | 
26 | CCOP(=S)(OCC)SCCS(=O)(=O)CC | -5.42% | 
27 | ClC1=C(Cl)[C@]2(Cl)[C@@H]3[C@@H](Cl)[C@@H](Cl)C[C@@H]3[C@@]1(Cl)C2(Cl)Cl | 6.38% | 
28 | CC1(C)C(/C=C(\Cl)C(F)(F)F)C1C(=O)OC(C#N)c1cccc(Oc2ccccc2)c1 (stereo not given) | -14.9% | 
29 | CCN(CC)C(=S)[S-].CCN(CC)C(=S)[S-].[Zn+2] | 20.2% | 
30 | ClCc1ccccc1CCl | 11.8% | 
31 | CC(=O)OC1(c2ccccc2)CCN(CCc2ccccc2)CC1 | -3.96% | 
32 | OC(c1ccc(Cl)cc1)(c1ccc(Cl)cc1)C(Cl)(Cl)Cl | 12.4% | 
33 | Brc1c(Br)c(Br)c(Oc2c(Br)c(Br)c(Br)c(Br)c2Br)c(Br)c1Br | -4.12% [at 15.8 µM, hits give high values] | 
34 | COc1cc(C=O)cc2c1[C@H](COC(N)=O)[C@]1(OC(C)=O)ON2C[C@H]2[C@@H]1N2C(C)=O | 2.64% | 
35 | NC(=O)c1ccc(N)nc1 | -2.9% | 
36 | ClC1=C(Cl)C2(Cl)C3C(Cl)C=CC3C1(Cl)C2(Cl)Cl (stereo not given) |  | 55.2 µM (active) and 49 µM (active)
37 | COP(N)(=S)OC | -10.7% | 
38 | CCN(CC)c1c([N+](=O)[O-])cc(C(F)(F)F)c(N)c1[N+](=O)[O-] | 13.6% | 
39 | CC(=O)[O-].CC(=O)[O-].O.O.[Cd+2] | 13.9% | 
40 | N#Cc1ccc(O)cc1 | -7.62% | 
